Screens as filed in PubChem.
Only some compounds are listed: those with a hit (about 2.4% of all), similar ones and a draw of the others.
D2 PAM-1 = HTS Assay for Positive Allosteric Modulators of the Human D2 Dopamine Receptor: Primary Screen for Potentiators; 0.34% of 340,000 active; HEK293 T-REx D2, calcium flux, EC20 dopamine potentiation; D(2) dopamine receptor (Homo sapiens), P14416; potentiation, % at 10 µM;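 active = potentiation over 3 SD above the plate norm, cut at about 30% in these data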; also: 0% is about no effect
Target sequence (P14416 whole entry, looked up): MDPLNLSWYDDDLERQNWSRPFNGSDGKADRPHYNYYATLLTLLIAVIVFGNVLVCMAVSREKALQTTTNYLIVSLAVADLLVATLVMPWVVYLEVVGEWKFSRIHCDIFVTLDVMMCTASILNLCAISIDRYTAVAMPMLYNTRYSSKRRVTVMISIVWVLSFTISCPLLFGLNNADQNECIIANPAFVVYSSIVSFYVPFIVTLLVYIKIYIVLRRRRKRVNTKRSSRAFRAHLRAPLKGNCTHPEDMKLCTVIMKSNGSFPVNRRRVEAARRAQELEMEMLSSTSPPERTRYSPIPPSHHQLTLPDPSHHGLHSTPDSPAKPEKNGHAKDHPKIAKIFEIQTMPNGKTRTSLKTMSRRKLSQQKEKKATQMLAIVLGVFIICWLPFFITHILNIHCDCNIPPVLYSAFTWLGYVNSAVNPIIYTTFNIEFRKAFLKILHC
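Tetracycline-induced Hek293 Trex D2 cells, force-coupled to calcium, loaded with no-wash calcium dye. Compound added with 180 s kinetic read for agonism, then EC20 dopamine and a further 180 s read for potentiation.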
D2 PAM-2 = Beta-Arrestin HTS for Positive Allosteric Modulators of the Human D2 Dopamine Receptor: Potentiators | D(2) dopamine receptor (Homo sapiens), P14416 | 0.23% of 360,000 active | AID 624464, 2012 | potentiation, % (no concentration beside the values) | DiscoveRx D2 beta-arrestin cells, luminescence, 90 min; 100% = 57 uM dopamine signal; in the data active = potentiation above about 50%; inconclusive = mostly about 30% to 49%
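PathHunter D2 cells, attached overnight at 37 deg C, received compound in DMSO plus dopamine at EC20 (50 nM final) for 90 min at 37 deg C. Beta-arrestin recruitment was read as luminescence after 1 h with detection reagent at ambient temperature.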
D2 antagonist = HTS Assay for Allosteric Antagonists of the Human D2 Dopamine Receptor: Primary Screen for Antagonists. D(2) dopamine receptor (Homo sapiens), P14416. inhibition, % at 10 µM. 2% of 340,000 active. HEK293 TREx D2 cells, calcium flux, dopamine EC80; in the data active = inhibition above about 30%; inactive = below that, where a call was filed; also: 0% is about no effect
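Calcium flux kinetic readout in an inducible HEK293 TREx D2 line plated overnight at 30 C. After 180 s compound exposure, an EC80 dopamine challenge follows with another 180 s kinetic read to detect antagonism.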
D2 ag-1 = HTS Assay for Allosteric Agonists of the Human D2 Dopamine Receptor: Primary Screen for Agonists; D(2) dopamine receptor (Homo sapiens), P14416; HEK293 T-REx D2 cells, calcium flux agonist mode; activation, % at 2 µM; 0.53% of 340,000 active; AID 485358, 2010;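 active = activation over 3 SD above normal in the single-dose calcium agonist read, cut at about 30% in these data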; also: 0% is about no effect
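Calcium-flux readout, 1 cycle/sec over 180 s following compound pin transfer, in inducible HEK293 Trex D2 cells (force-coupled); dopamine controls included. Positive calcium responses during this window marked compounds as potential agonists.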
D2 ag-2 = Beta-Arrestin HTS for Positive Allosteric Modulators of the Human D2 Dopamine Receptor: Agonists. 0.084% of 360,000 active. D(2) dopamine receptor (Homo sapiens), P14416. activation, % (no concentration beside the values). DiscoveRx PathHunter D2 beta-arrestin, luminescence, 90 min; 100% = 57 uM dopamine signal. AID 624465, 2012; in the data active = activation above about 40%; inconclusive = between about 15% and that limit
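DiscoveRx PathHunter D2 beta-arrestin cells (2,100/well) attached overnight, then compound-stimulated 90 min at 37 C in HBSS/10 mM HEPES/0.1% Tween-20 buffer; beta-galactosidase complementation read by luminescence after 1 h at ambient temperature. Dopamine 57 uM final (EC100) as control.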
An asterisk follows results filed as active; ? = inconclusive; · = no result given; ! = not active in a repeat.

SMILES | D2 PAM-1 | D2 PAM-2 | D2 antagonist | D2 ag-1 | D2 ag-2
NS(=O)(=O)OC(CCc1ccccc1)C(Cl)(Cl)Cl (stereo not given) | 7 | 0 | 38* | 2 | 1
COc1ccccc1N1CCN(Cc2cnc(-c3ccccc3)[nH]2)CC1 | -13 | -21 | 57* | 0 | -3
CN1CCN(c2oc(-c3ccc(COc4ccccc4)o3)nc2C#N)CC1 | 10 | · | · | 0 | ·
O=[N+]([O-])c1cccc(CCl)c1 | -4 | -30 | 0 | 0 | -6
Nc1ccc2ccc3cccc[n+]3c2c1 | 3 | 4 | 1 | 31* | -1
Cc1cc(O)c(CN2CCN(c3ccccc3)CC2)cc1C | -34 | -31 | 49* | 6 | -2
CC[C@H]1C2C[C@H]3[C@@H]4N(C)c5ccccc5C45C[C@H](C2[C@H]5O)N3[C@@H]1O (stereo not given in full) | -10 | -26 | 36* | 1 | -2
C/C(=N\Nc1ccccc1)c1c(O)n(Cc2ccccc2)c(=O)[nH]c1=O | 8 | 57* | -10 | -1 | 11
Cc1ccc(Cn2cccc(C(=O)Nc3cc(C)on3)c2=O)cc1 | 19 | · | · | 21 | ·
CCOC(=O)c1c(N)n(Cc2ccco2)c2nc3ccccc3nc12 | -13 | -10 | 30* | 11 | -8
Cc1cc(C)cc(NC(=O)CN2C(=O)CN=C(c3ccccc3)c3cc(Cl)ccc32)c1 | -9 | · | · | 0 | ·
CC1CN=C(NCc2ccncc2)S1 (stereo not given) | -4 | 24 | 2 | 0 | -3
Cc1ccc(-n2c(/C=C/c3ccc(Br)s3)nc3ccccc3c2=O)cc1 | 11 | · | · | 0 | ·
COc1ccc(OCC(=O)N2CCN(Cc3ccc(SC)cc3)CC2)cc1 | 34*! | 0 | 46* | 0 | -2
Cc1cccc(N=C2c3cc([N+](=O)[O-])ccc3-c3c2cc([N+](=O)[O-])cc3[N+](=O)[O-])c1 | · | 109* | · | · | 10
O=C1NC(=S)NC(=O)C1Cc1ccccc1O | · | -9 | · | · | -2
CCOC(=O)C(NC(=O)CC)(Nc1ccc(C(O)(C(=O)OCC)C(F)(F)F)cc1C)C(F)(F)F (stereo not given) | 15 | 0 | 34* | -1 | -4
COc1ccccc1N1CCN(CCc2ccccc2)CC1 | -32 | -7 | 73* | 1 | 0
Cc1cc(-n2c(/C=C/c3ccc(Br)s3)nc3ccccc3c2=O)ccc1Br | -13 | · | · | · | ·
COc1ccc(NC(=O)CCc2nc(C3=CCN(Cc4cccc(Cl)c4)CC3)no2)cc1OC | 12 | · | · | 0 | ·
CNCCc1c[nH]c2ccc(O)cc12 | · | ? | · | · | 55*
CCCc1nc(SC)ncc1C(=O)Nc1ccc(Cl)cc1C(=O)c1ccccc1 | · | · | · | -1 | ·
O=c1c2ccccc2nc(/C=C/c2ccccc2F)n1-c1cccc(O)c1 | 2 | · | · | · | ·
COc1ccc(C2CN(C)CC2C(=O)c2ccc(F)cc2)cc1Cl (stereo not given) | -35 | -13 | 69* | 0 | 0
CCOC(=O)C1(CCc2ccccc2)CCN(Cc2cccc3c2OCO3)CC1 | -23 | -8 | 47* | 0 | 0
SMILES | D2 PAM-1 | D2 PAM-2 | D2 antagonist | D2 ag-1 | D2 ag-2
CCOC(=O)C1CCCN(c2ccc([N+](=O)[O-])c3nonc23)C1 (stereo not given) | -8 | -15 | 52* | 135* | 4
Cc1ccc(Cn2cccc(C(=O)Nc3cc([N+](=O)[O-])ccc3C)c2=O)cc1 | -7 | · | · | -2 | ·
Oc1ccc(CC2CC3CCN2CC3)cc1O (stereo not given) | -1 | -10 | -6 | 30* | 7
CC(=O)N1CN2CN(C1)CN(C(C)=O)C2 | 34* | 0 | -9 | 2 | -1
Cc1ccc(-c2nc(CN3C(=O)CN=C(c4ccccc4Cl)c4cc(Cl)ccc43)c(C)o2)cc1 | 2 | · | · | 3 | ·
CC1CCC2[C@@H](C)C(=O)OC3O[C@]4(C)CCC1C32OO4 (stereo not given in full) | · | 53* | · | · | ?
CC(C)N1CCN(c2ccc(O)cc2)CC1 | -27 | -11 | 15 | 1 | 10
CN1CCN(Cc2ccc(Br)s2)CC1 | -22 | -24 | 13 | -1 | 3
CCOc1ccc(NC(=O)Cn2cc(C(=O)c3ccccc3)c3ccccc32)cc1 | 1 | · | · | 0 | ·
Cc1ccc(CNC(=O)CCCn2c(=O)c3sccc3n(CC(=O)Nc3c(C)cccc3C)c2=O)cc1 | -3 | · | · | · | ·
O=c1c2ccccc2nc(-c2ccco2)n1-c1nccs1 | 0 | -5 | 30* | 1 | -3
CCn1cc(C=C2C(=O)NC(=O)NC2=O)c2ccccc21 | -1 | 3 | 38* | 1 | -3
OC(CCNCCc1c[nH]c2ccccc12)C(F)(F)Cl (stereo not given) | -43 | 3 | 53* | 14 | -4
COc1ccc(C)cc1NC(=O)N(Cc1ccc2c(c1)OCO2)C1CCN(Cc2ccccc2)CC1 | -7 | · | · | 0 | ·
O=C(CN1C(=O)CN=C(c2ccccc2)c2ccccc21)Nc1cccc(C(F)(F)F)c1 | · | · | · | 1 | ·
Cc1ccc(Cn2cccc(C(=O)Nc3nnc(C)s3)c2=O)cc1 | 9 | · | · | 20 | ·
COc1ccc(CN2CC=C(c3ccc(F)cc3)CC2)cc1Br | -32 | -11 | 63* | 0 | -1
Fc1ccc(C(OCCN2CCCC2)c2ccc(Br)cc2)cc1 (stereo not given) | -23 | -16 | 47* | 4 | 0
COc1ccc(-c2nc(CN3C(=O)CN=C(c4ccccc4)c4ccccc43)c(C)o2)cc1OC | 1 | · | · | -2 | ·
O=c1[nH]c2ccccc2n1C1CCN(C(CCc2ccccc2)c2nnnn2-c2ccc3c(c2)OCCO3)CC1 (stereo not given) | · | 58* | · | · | 11
COc1ccc2c(c1OC)CN1CCc3cc4c(cc3[C@H]1C2)OCO4 | -18 | -19 | 21 | 0 | 2
CC1CCCN(c2ccc(C(=O)N3CCC4(CC3)OCCO4)cc2[N+](=O)[O-])C1 (stereo not given) | 6 | -6 | -4 | 3 | 0
CCCN1CCC[C@@H]2Cc3nc(N)ncc3C[C@H]21 | · | 117* | · | · | 126*
Cc1cc(-n2c(/C=C/c3cccs3)nc3ccccc3c2=O)ccc1Br | 9 | · | · | 1 | ·
Cc1ccc(-n2nc(C)c3c2NC(=O)CSC3c2ccc(O)cc2)cc1Cl (stereo not given) | 8 | · | · | -2 | ·
CC1CCC2C(C)C(=O)OC3OC4(C)CCC1C32OO4 (stereo not given) | 13 | 62* | -3 | 0 | ?
CCCCN(Cc1ccccc1)C1CCN(CCc2ccccc2)CC1 | -21 | -11 | 56* | -1 | -5
